Source: PubChem BioAssay (Tox21)
Where “and” joins values, the source holds several entries; their conditions need not be identical. Equal entries are not always repeated. Results filed as inconclusive are left out. Calls of active or inactive are those of the source. Unless noted, calls follow the shape of the full dose curve.

Experiments:
[1] = target: Gonadotropin-releasing hormone receptor (Homo sapiens) (UniProt P30968); assay: Human gonadotropin-releasing hormone receptor (GnRHR) small molecule agonists, calcium flux assay in GnRHR-HEK293 cells (AID 1920063); also: nearly all actives have a fitted effect of over 35% in size; also: potency is read from the fitted curve at half-maximal effect
Gonadotropin-releasing hormone receptor (Homo sapiens), sequence (P30968 whole entry, looked up): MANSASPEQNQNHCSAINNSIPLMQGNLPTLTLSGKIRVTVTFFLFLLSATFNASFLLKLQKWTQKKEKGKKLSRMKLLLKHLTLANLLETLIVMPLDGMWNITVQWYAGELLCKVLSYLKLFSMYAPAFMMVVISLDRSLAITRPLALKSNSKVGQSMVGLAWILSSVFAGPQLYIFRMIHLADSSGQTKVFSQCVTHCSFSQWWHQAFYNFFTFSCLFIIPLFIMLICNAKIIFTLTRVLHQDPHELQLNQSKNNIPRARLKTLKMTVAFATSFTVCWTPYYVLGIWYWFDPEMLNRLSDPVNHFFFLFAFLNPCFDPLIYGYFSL
Method in brief: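 Cells: HEK293 stably expressing human GnRHR. Steps: overnight (18 h) culture, 1 h calcium dye loading at 37 C, compound addition, kinetic fluorescence read at 480/540 nm. Each compound tested at 15 concentrations in triplicate.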

[2] = target: KiSS-1 receptor (Homo sapiens) (UniProt Q969F8); assay: Human kisspeptin (KISS1R) small molecule agonists, calcium flux assay in KISS1R-HEK293 cells (AID 1920064; active = well fitted activation curve with a large enough effect in the repeat runs; also: potency is read from the fitted curve at half-maximal effect)
KiSS-1 receptor (Homo sapiens), sequence (Q969F8 whole entry, looked up): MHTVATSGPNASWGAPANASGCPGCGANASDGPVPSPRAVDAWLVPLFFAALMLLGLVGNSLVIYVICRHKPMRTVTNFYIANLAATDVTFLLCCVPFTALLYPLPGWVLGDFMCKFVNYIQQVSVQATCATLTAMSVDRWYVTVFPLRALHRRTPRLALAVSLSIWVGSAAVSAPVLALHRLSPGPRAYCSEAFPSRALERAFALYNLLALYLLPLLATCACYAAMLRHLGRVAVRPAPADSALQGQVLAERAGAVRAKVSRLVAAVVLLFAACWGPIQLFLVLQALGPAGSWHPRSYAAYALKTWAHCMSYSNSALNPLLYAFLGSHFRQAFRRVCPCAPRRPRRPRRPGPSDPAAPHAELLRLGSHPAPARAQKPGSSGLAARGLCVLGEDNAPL
Method in brief: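 Cells plated and incubated 18 h; dye added, 1 h at 37 C; compounds in DMSO pinned in; signal read at 480/540 nm every second for 3 min. Each compound tested at 15 concentrations in triplicate.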

[3] = G protein-coupled receptor (GPCR) small molecule agonists, calcium flux assay: HEK293 wild type cell line counter screen (AID 1920065)
Method in brief: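 Counter-screen of the Tox21 10K library for non-specific calcium release: dye-loaded cells received compounds in DMSO and were monitored by kinetic fluorescence (480/540 nm, 3 min). Fifteen concentrations, run in triplicate.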

[4] = p53 small molecule agonists, cell-based qHTS assay with human liver microsomes (AID 1963577);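 also: p53 response element beta-lactamase reporter cells with liver microsomes plus NADPH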
Method in brief: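 Steps: plate p53RE-bla cells, incubate 5 h at 37 C; add compound in DMSO; add microsomes (0.5 mg/mL final) and NADPH (0.5 mg/mL final); incubate 16 h at 37 C; add LiveBLAzer, 2 h RT; read fluorescence.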

[5] = p53 small molecule agonists, cell-based qHTS assay with rat liver microsomes (AID 1963578)
Method in brief: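 Metabolic activation is supplied by rat liver microsomes with NADPH (each 0.5 mg/mL final). p53RE-bla cells incubate with compound 16 h at 37 C; reporter activity is measured by LiveBLAzer fluorescence.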

[6] = p53 small molecule agonists, cell-based qHTS assay with human liver microsomes: qHTS cell viability counter screen (AID 1963579); also: nearly all actives have a fitted effect of over 45% in size
Method in brief: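 After the 460/530 nm beta-lactamase read, CellTiter-Glo was added to the same wells and luminescence measured after 30 min at room temperature, giving viability of p53RE-bla cells treated 16 h with compounds plus microsomes and NADPH.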

[7] = p53 small molecule agonists, cell-based qHTS assay with rat liver microsomes: qHTS cell viability counter screen (AID 1963580); also: nearly all actives have a fitted effect of over 45% in size
Method in brief: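 In HCT-116 cells carrying a p53 response element-bla reporter, compounds were metabolically activated in situ by rat liver microsomes with NADPH over 16 h. Cell ATP content then served as the cytotoxicity measure.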

[8] = p53 small molecule agonists, cell-based qHTS assay: qHTS cell viability counter screen (AID 1963581); also: nearly all actives have a fitted effect of over 45% in size
Method in brief: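 Cells: HCT-116 with p53 response element-driven beta-lactamase. Treatment: 16 h, 37 C, compounds in DMSO. Read: CellTiter-Glo luminescence after 30 min RT.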

[9] = p53 small molecule agonists, cell-based qHTS assay (AID 1963582; active = well fitted activation curve with a large enough effect in the signal ratio in the repeat runs, not every such curve was filed as active; the % refers to the signal ratio)
Method in brief: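 Quantitative HTS in p53RE-bla cells: after a 5 h settling period, compounds delivered in DMSO were left on cells for 16 h at 37 C, and reporter induction was measured as fluorescence following 2 h substrate loading.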

[10] = target: 5-hydroxytryptamine receptor 2A (Homo sapiens) (UniProt P28223); assay: 5-hydroxytryptamine receptor 2A (HTR2A) small molecule antagonists, cell-based qHTS assay (AID 1963586); also: nearly all actives have a fitted effect of over 45% in size
5-hydroxytryptamine receptor 2A (Homo sapiens), sequence (P28223 whole entry, looked up): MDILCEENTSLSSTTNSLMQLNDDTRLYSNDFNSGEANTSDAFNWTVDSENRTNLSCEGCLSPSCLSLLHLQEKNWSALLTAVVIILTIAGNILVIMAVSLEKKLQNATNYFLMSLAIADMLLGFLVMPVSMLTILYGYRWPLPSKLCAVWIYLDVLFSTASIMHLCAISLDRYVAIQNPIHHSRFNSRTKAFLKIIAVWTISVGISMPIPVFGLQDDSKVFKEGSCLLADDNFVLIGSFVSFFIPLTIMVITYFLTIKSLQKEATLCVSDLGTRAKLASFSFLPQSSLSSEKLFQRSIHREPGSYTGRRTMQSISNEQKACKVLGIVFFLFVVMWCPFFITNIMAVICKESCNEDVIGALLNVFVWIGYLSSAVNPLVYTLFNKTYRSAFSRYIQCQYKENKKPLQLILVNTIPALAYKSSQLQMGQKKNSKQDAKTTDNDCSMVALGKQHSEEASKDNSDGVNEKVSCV
Method in brief: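 Antagonist-mode intracellular calcium assay: DOI (4 nM) added after 5 min compound pre-incubation at room temperature to dye-loaded HTR2A-CHO cells. Fluorescence followed for 3 min, sampled every second.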

[11] = target: 5-hydroxytryptamine receptor 2A (Homo sapiens) (UniProt P28223); assay: 5-hydroxytryptamine receptor 2A (HTR2A) small molecule agonists, cell-based qHTS assay (AID 1963587); also: nearly all actives have a fitted effect of over 30% in size; also: potency is read from the fitted curve at half-maximal effect
Method in brief: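 HTR2A-CHO cells, plated 18 h at 37 C/5% CO2, dye-loaded 1 h at 37 C; compounds in DMSO added by pin tool (agonist mode). Intracellular calcium flux read as kinetic fluorescence on FDSS over 2 min at 1 s intervals.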

[12] = target: Muscarinic acetylcholine receptor M1 (Homo sapiens) (UniProt P11229); assay: Cholinergic receptor muscarinic 1 (CHRM1) small molecule antagonists, cell-based qHTS assay (AID 1963588); also: nearly all actives have a fitted effect of over 40% in size
Muscarinic acetylcholine receptor M1 (Homo sapiens), sequence (P11229 whole entry, looked up): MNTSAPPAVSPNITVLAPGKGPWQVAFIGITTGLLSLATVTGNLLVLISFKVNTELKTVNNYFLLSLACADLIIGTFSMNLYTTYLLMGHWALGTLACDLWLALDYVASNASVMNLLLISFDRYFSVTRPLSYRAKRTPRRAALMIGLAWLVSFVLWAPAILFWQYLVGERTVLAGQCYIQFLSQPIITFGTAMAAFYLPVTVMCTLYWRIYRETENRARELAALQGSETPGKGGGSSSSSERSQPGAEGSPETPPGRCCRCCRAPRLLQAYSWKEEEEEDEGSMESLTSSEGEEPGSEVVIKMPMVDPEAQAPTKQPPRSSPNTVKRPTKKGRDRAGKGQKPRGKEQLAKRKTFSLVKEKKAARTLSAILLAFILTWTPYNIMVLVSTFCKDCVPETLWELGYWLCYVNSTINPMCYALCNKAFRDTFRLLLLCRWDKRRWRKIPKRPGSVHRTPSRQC
Method in brief: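 CHRM1-CHO calcium-flux assay, antagonist mode. Cells were seeded 18 h, dye-loaded 1 h at 37 C and given compound for 5 min at RT, then acetylcholine was added at 50nM. FDSS fluorescence was read 3 min; 15 concentrations, three runs.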

[13] = target: Muscarinic acetylcholine receptor M1 (Homo sapiens) (UniProt P11229); assay: Cholinergic receptor muscarinic 1 (CHRM1) small molecule agonists, cell-based qHTS assay (AID 1963589); also: nearly all actives have a fitted effect of over 35% in size; also: potency is read from the fitted curve at half-maximal effect
Method in brief: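 Agonist-mode qHTS in CHO cells stably carrying human muscarinic M1. Intracellular calcium is tracked by fluorescence every second after compound transfer; each compound runs at 15 concentrations in three independent runs.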

[14] = cAMP Responsive Elements (CRE) small molecule agonists, cell-based qHTS assay (AID 1963590)
Method in brief: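 Agonist mode qHTS in CRE-bla HEK 293T cells: compounds dosed from DMSO for 3 h at 37 C/5% CO2, followed by LiveBLAzer B/G FRET substrate for 2 h at room temperature.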

[15] = cAMP Responsive Elements (CRE) small molecule antagonists, cell-based qHTS assay (AID 1963591; active = well fitted inhibition curve with a large enough effect in the signal ratio in the repeat runs, not every such curve was filed as active; the % refers to the signal ratio)
Method in brief: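 Antagonist mode: test compounds are co-incubated with the adenylyl cyclase activator NKH477 (0.25 uM final) on CRE-bla HEK293T cells for 3 h at 37 °C, followed by LiveBLAzer substrate loading.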

[16] = target: Beta-2 adrenergic receptor (Homo sapiens) (UniProt P07550); assay: Adrenergic beta2 receptor (ADRB2) small molecule antagonists, cell-based qHTS assay (AID 1963592); also: nearly all actives have a fitted effect of over 50% in size; also: potency is read from the fitted curve at half-maximal effect
Beta-2 adrenergic receptor (Homo sapiens), sequence (P07550 whole entry, looked up): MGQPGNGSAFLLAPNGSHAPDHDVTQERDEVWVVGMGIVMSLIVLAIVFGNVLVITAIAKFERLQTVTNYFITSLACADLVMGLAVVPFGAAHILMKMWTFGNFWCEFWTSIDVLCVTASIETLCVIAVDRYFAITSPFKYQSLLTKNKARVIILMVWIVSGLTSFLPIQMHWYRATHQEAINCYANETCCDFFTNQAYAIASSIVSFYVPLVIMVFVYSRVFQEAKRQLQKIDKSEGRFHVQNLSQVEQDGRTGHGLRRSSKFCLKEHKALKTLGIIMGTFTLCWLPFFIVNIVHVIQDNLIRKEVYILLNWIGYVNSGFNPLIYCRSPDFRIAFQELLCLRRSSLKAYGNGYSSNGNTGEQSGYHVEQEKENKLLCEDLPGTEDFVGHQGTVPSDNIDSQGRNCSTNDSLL
Method in brief: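 Cells (CHO, stable ADRB2 overexpression) incubated 18-20hr at 37C; compounds added from DMSO; agonist mix (1nM isoproterenol, 100uM IBMX, 25uM Ro-20-1724) added; 0.5hr RT; d2-cAMP and anti-cAMP-cryptate added; 1hr RT; 665/615 nm read.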

[17] = target: D(2) dopamine receptor (Homo sapiens) (UniProt P14416); assay: Dopamine D2 receptor (DRD2) small molecule agonists, cell-based qHTS assay (AID 1963594); also: nearly all actives have a fitted effect of over 35% in size; also: potency is read from the fitted curve at half-maximal effect
D(2) dopamine receptor (Homo sapiens), sequence (P14416 whole entry, looked up): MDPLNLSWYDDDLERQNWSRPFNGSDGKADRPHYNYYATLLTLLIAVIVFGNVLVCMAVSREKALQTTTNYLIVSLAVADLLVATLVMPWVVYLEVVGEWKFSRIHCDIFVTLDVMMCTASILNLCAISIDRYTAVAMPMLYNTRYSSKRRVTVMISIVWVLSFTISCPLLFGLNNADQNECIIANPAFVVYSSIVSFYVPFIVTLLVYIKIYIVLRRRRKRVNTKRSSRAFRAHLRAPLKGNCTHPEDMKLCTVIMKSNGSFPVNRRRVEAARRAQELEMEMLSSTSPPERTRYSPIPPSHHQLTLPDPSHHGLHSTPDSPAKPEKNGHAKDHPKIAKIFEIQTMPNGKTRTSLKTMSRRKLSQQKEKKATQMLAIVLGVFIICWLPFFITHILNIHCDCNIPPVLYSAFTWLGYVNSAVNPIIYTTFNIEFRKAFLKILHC
Method in brief: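 HEK293 cells stably expressing DRD2 were cultured 24 h at 37 C, then given Ro20-1724 (0.1 mM final) and compounds for 10 min at room temperature. NKH477 (200nM) was then added for 30 min. cAMP was read by HTRF.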

[18] = target: D(2) dopamine receptor (Homo sapiens) (UniProt P14416); assay: Dopamine D2 receptor (DRD2) small molecule antagonists, cell-based qHTS assay (AID 1963595; active = well fitted inhibition curve with a large enough effect in the signal ratio in the repeat runs, with a control signal flat; the % refers to the signal ratio)
Method in brief: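 Human DRD2 antagonist qHTS measuring cAMP by HTRF. The cells are exposed to compound for 10 min, then to NKH477 (200 nM) and quinpirole (12 nM) for 30 min at RT, with Ro20-1724 (0.1 mM) present throughout.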

[19] = target: Beta-2 adrenergic receptor (Homo sapiens) (UniProt P07550); assay: Adrenergic beta2 receptor (ADRB2) small molecule agonists, cell-based qHTS assay (AID 1963593);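 also: CHO cells stably overexpressing human ADRB2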
Method in brief: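 CHO cells stably over-expressing ADRB2 were plated overnight at 37C, then dosed with compounds plus a stimulation mix containing 100uM IBMX and 25uM Ro-20-1724 for 0.5hr at room temperature. cAMP was measured by HTRF competition, 1hr.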

Measured: Potency
% is scaled to controls: 0 for no effect and ±100 for the full control effect.

CCOC(=O)c1ccc(O)cc1
inactive: [1] | [2] | [3] | [4] | [5] | [6] | [7] | [8] | [9] | [10] | [11] | [12] | [13] | [14] | [15] | [16] | [17] | [18]

C[C@H]1C[C@@H]2[C@H]([C@@H](O)C[C@@]3(C)[C@H]2CC[C@]3(O)C(=O)CO)[C@@]2(C)C=CC(=O)C=C12
inactive: [1] | [2] | [3] | [4] | [5] | [6] | [7] | [8] | [9] | [14] | [16] | [19] | [17] | [18]

O=C1OC2(c3ccccc31)c1cc(I)c(O)c(I)c1Oc1c2cc(I)c(O)c1I
inactive: [4] | [5] | [6] | [7] | [8] | [9] | [10] | [12] | [14]
active: [1] 22.1 µM [middle of 4 runs] | [2] 31.3 µM and 26.8 µM | [11] 31.3 µM [middle of 4 runs] | [13] 33.4 µM [middle of 4 runs] | [16] 33.5 µM | [17] 39 µM and 31 µM

CCCCN(CCCC)CCCC
inactive: [1] | [2] | [3] | [4] | [5] | [6] | [7] | [9] | [10] | [11] | [12] | [13] | [14] | [15] | [16] | [19] | [17] | [18]

CCCCCCC(=O)O
inactive: [1] | [2] | [3] | [4] | [5] | [6] | [7] | [8] | [9] | [10] | [11] | [12] | [13] | [14] | [15] | [16] | [19] | [17] | [18]

CS(=O)(=O)c1ccc([C@@H](O)[C@@H](CO)NC(=O)C(Cl)Cl)cc1
inactive: [1] | [2] | [3] | [4] | [5] | [6] | [8] | [9] | [14] | [17] | [18]

Cc1cccc(C(=O)O)c1
inactive: [1] | [3] | [6] | [7] | [8] | [9] | [10] | [11] | [12] | [13] | [14] | [15] | [19] | [17] | [18]
